Activity calls are given as the source filed them. The calls were made as follows: active = hit-call score of the fitted dose curve at least 0.9, where 1 is the maximum; inactive = score below 0.9.

Chain of human PDE10A2 Phosphodiesterase, PDE10A (gene 10846) (Q9Y233 whole entry, looked up): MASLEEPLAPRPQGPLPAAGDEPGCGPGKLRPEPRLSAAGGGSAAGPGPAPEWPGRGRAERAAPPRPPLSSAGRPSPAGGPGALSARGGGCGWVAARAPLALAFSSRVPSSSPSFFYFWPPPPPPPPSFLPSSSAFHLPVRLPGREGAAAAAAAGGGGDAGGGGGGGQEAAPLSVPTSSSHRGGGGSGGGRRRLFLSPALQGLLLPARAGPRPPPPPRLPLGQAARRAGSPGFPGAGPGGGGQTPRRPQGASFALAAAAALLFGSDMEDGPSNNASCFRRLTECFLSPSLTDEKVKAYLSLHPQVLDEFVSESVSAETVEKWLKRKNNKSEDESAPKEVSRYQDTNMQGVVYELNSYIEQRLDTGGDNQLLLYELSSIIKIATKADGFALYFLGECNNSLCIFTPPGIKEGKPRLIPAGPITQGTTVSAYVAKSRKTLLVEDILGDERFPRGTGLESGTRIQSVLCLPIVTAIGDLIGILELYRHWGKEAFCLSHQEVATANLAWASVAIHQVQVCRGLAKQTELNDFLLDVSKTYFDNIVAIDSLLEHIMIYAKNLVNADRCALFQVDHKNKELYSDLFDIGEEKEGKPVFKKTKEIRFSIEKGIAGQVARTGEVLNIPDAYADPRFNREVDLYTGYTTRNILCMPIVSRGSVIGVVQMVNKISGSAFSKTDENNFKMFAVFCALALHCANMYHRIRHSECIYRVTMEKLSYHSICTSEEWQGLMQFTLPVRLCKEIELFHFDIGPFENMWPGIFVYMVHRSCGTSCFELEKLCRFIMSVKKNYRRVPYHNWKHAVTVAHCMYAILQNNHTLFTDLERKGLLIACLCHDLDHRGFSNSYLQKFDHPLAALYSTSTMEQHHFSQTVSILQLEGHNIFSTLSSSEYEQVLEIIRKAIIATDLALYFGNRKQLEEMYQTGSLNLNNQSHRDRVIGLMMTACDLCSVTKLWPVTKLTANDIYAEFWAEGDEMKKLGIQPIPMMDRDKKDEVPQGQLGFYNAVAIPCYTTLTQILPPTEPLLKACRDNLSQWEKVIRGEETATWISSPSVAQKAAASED

The test concerns the target human PDE10A2 Phosphodiesterase, PDE10A (gene 10846) (UniProt Q9Y233). Nature of the test: ERF_FR_ENZ_hPDE10A: Eurofins (ERF) Enzymatic LeadHunter Assay for human PDE10A2 Phosphodiesterase. As for the experimental part: ERF_FR_ENZ_hPDE10A is a biochemical, single-readout assay that uses extracted gene-proteins in a cell-free assay. Measurements were taken 0.33 hour after chemical dosing in a 96-well plate. See PDE10A2 Human Phosphodiesterase Enzymatic Assay, Cerep.ERF_FR_ENZ_hPDE10A is an assay component calculated from the ERF_FR_ENZ_hPDE10A assay. It is designed to measure enzyme activity using a type of enzyme reporter as detected by scintillation counting with radiometry technology.Data from the assay component ERF_FR_ENZ_hPDE10A was analyzed at the assay endpoint, ERF_FR_ENZ_hPDE10A, in the positive analysis fitting direction relative to DMSO as the negative control and baseline of activity. Using a type of enzyme reporter, loss-of-signal activity can be used to understand changes in enzymatic activity as they relate to gene PDE10A. To generalize the intended target to other relatable targets, this assay endpoint is annotated to the phosphodiesterase intended target family, where the subfamily is cyclic nucleotide signaling.
Human cells are incubated for 20 minutes at room temprature with [3H]cAMP + cAMP (0.2uM) as sunstrate and Papaverine as control inhibitor. Test Sample Requirements: Minimum for 1) Screen: 60 ul of 10 mM stock -OR- 1 mg (pre-weighed) for 10 uM final testing. 2) Dose Response: 90 ul of 10 mM stock -OR- 1 mg (pre-weighed) for a top concentration at 10 uM.
For orientation: AC50 means the concentration giving half of the maximal activity seen. Take `O=C(/C=C/c1ccc(O)cc1)CC(=O)/C=C/c1ccc(O)cc1`: the AC50 was 295 nM (active).

These data come from PubChem BioAssay AID2284123 (EPA ToxCast).
